Here are results for 23 compounds from PubChem BioAssay (NCATS).

Assay [1] addresses Phospholipid hydroperoxide glutathione peroxidase GPX4 (Homo sapiens) (UniProt P36969). The experiment in a line: Primary qHTS Assay for Inhibitors of Recombinant Selenoprotein Glutathione Peroxidase 4 (GPX4) (AID 1845192). Also: series mostly up to about 50 µM; nearly all actives have a fitted effect of over 65% in size. The method, boiled down:
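NADPH consumption, followed by fluorescence at 340/450 nm between 0 and 15 min, reports GPX4 activity via coupled glutathione reductase (100 nM). Enzyme 200 nM was pre-exposed to compound 30 min; 0.5 mM cumene hydroperoxide and 1 mM GSH served as substrates.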
A general note: qHTS replaces the single test concentration by a dilution series.

Assay [2] addresses Luciferin 4-monooxygenase (Photinus pyralis) (UniProt P08659). The experiment in a line: Primary firefly luciferase (FLuc) qHTS assay for identification of artifact compounds. (AID 1845220). Also: nearly all actives have a fitted effect of over 60% in size. The method, boiled down: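 Cell-free, 1536-well qHTS. Buffer pH 7.6 with 0.01% Tween-20 and 0.05% BSA; 10 uM D-luciferin, 10 uM ATP; 10 nM P. pyralis luciferase; luminescence after 5 min.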

A short description of assay [3]: Primary fluorescence-based thiol-reactive (MSTI) qHTS assay for identification of artifact compounds. (AID 1845221). Also: nearly all actives have a fitted effect of over 65% in size. Also: potency is read from the fitted curve at half-maximal effect. The method, boiled down: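 qHTS titration of compound; 4 uM MSTI, PBS pH 7.4, 2% DMSO; 1 h RT, dark; fluorescence 525/598 nm; normalized to Acetyl-MSTI and MSTI; 4-parameter Hill fit.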
Assay [4] concerns Nanoluciferase (engineered Oplophorus gracilirostris luciferase). Description: Primary Nanoluciferase (NLuc) qHTS assay for identification of artifact compounds. (AID 1845222). Also: series mostly up to about 54 µM. The method, boiled down: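 Compounds are pinned into diluted (1:55) conditioned medium of NLuc-expressing S16 cells and held 15 min at room temperature protected from light. Nano-Glo substrate follows, and luminescence is read 5 min later.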

Assay [5] is described as follows: Primary redox qHTS assay for identification of artifact compounds. (AID 1845223). The method, boiled down:
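Amplex Red (25 uM) and HRP (250 mU/mL) in HBSS, with compounds for 15 min, then 250 uM DTT for 30 min, room temperature, dark. Fluorescence 525/598 nm read; normalized to DMSO and 10 uM DA3003; Hill fit.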

Results filed as inconclusive are left out. Active and inactive are the calls of the source. Calls follow the shape of the dose curve; as a rule, active = well fitted curve in the direction sought with a large enough effect; inconclusive = small, poorly fitted or top-dose-only effect, or another doubt; inactive = no such curve, though single readings can be large; an effect the other way counts as inactive or inconclusive.

Phospholipid hydroperoxide glutathione peroxidase GPX4 (Homo sapiens), sequence (P36969 whole entry, looked up): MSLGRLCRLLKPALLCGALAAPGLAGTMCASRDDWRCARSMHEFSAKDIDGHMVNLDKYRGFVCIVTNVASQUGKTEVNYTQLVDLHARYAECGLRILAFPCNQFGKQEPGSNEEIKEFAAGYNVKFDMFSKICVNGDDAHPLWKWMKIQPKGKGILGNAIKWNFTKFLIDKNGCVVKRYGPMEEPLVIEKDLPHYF

As to `N#Cc1ccc(COC[C@H]2O[C@@H](n3c(NCc4ccc(Cl)c(Cl)c4)nc4c(N)ncnc43)[C@H](O)[C@@H]2O)cc1`, the Potency entry in assay [1], in assay [2], in assay [3], in assay [4] and in assay [5] was “inactive” each time.
Turning to `CN(C)C(CCOc1cccc2ccccc12)c1ccccc1` (configuration not stated), the Potency result in assay [1], in assay [2], in assay [3] and in assay [4] was “inactive” throughout.
In the case of `Cc1c(Cl)cccc1S(=O)(=O)Nc1nc(NCCc2ccccc2)nc2c1CN(Cc1ccccc1)CC2`, the Potency result in assay [1], in assay [2], in assay [3] and in assay [4] was “inactive” each time.
For `CC#CCn1c(N2CCCC(N)C2)nc2c1c(=O)n(Cc1nc(C)c3ccccc3n1)c(=O)n2C` (configuration not stated), the Potency entry in assay [1], in assay [2], in assay [3] and in assay [4] was “inactive” throughout.
Consider `C/C=C(/C)C(=O)OC1C=C2C3C(C)C(C)C(OC(=O)C(C)C(C)O)CC3(C)CCC2(C)C2(C)CC(OC(C)=O)C3C(C)(C)C(O)C(=O)CC3(C)C12` (configuration not stated), for which the Potency entry in assay [1], in assay [2], in assay [3], in assay [4] and in assay [5] was “inactive” in each case.
In the case of `COc1cc(F)c(F)c(Nc2ccc(I)cc2F)c1NS(=O)(=O)C1(CC(O)CO)CC1` (configuration not stated), the Potency entry in assay [1], in assay [2], in assay [3] and in assay [4] was “inactive” in each case.
With `CCCCCCOC(=O)/N=C(\N)c1ccc(NCc2nc3cc(C(=O)N(CCC(=O)OCC)c4ccccn4)ccc3n2C)cc1`, the Potency result in assay [1], in assay [2], in assay [3], in assay [4] and in assay [5] was “inactive” each time.
Take `CC1=C(c2ccc(NC(=O)c3c(F)cccc3F)cc2)CN(c2nccs2)CC1`: the Potency result in assay [1], in assay [2], in assay [3], in assay [4] and in assay [5] was “inactive” throughout.
Take `CC1CCCC(O)CCC/C=C/c2cc(OS(=O)(=O)O)cc(O)c2C(=O)O1` (configuration not stated): the Potency entry in assay [1], in assay [2], in assay [3], in assay [4] and in assay [5] was “inactive” throughout.
`CC1(NC(=O)c2ccc(C#Cc3cccc(F)c3)cn2)COC1`: the Potency entry in assay [1], in assay [2], in assay [3], in assay [4] and in assay [5] was “inactive” throughout.
Take `N#Cc1ccc(Nc2nc(-c3ccc(O)cc3O)cs2)cc1C(F)(F)F`: the Potency entry in assay [1], in assay [2] and in assay [4] was “inactive” in each case. In assay [3], the Potency was 2990 nM (active).
On to `CC(=O)O[C@H]1C[C@@](O)(C(C)C)[C@@H]2[C@@H](OC(=O)c3ccc(O)cc3)CC(C)=CC[C@@]12C`, for which the Potency entry in assay [1], in assay [2], in assay [3], in assay [4] and in assay [5] was “inactive” each time.
As to `COc1cc2c(cc1-c1c(C)noc1C)ncc1[nH]c(=O)n(C(C)c3ccccn3)c12` (configuration not stated), the Potency result in assay [1], in assay [2], in assay [3], in assay [4] and in assay [5] was “inactive” throughout.
`CC(=O)O[C@@]12CO[C@@H]1C[C@H](O)[C@@]1(C)C(=O)[C@H](O)C3=C(C)[C@@H](OC(=O)[C@H](O)[C@@H](NC(=O)OC(C)(C)C)c4ccccc4)C[C@@](O)([C@@H](OC(=O)c4ccccc4)C12)C3(C)C` (some centres not stated): the Potency entry in assay [1], in assay [2], in assay [3], in assay [4] and in assay [5] was “inactive” in each case.
For the compound `CCC1C(=O)N(C)c2cnc(Nc3ccc(C(=O)NC4CCN(C)CC4)cc3OC)nc2N1C1CCCC1` (configuration not stated), the Potency result in assay [1], in assay [2], in assay [3] and in assay [4] was “inactive” in each case.
`O=C(Nc1ccc(-c2ccnc(Nc3ccc(N4CCOCC4)cc3)n2)cc1)C1CCCN1` (configuration not stated): the Potency result in assay [1], in assay [2], in assay [4] and in assay [5] was “inactive” throughout. In assay [3], the Potency is 11900 nM (active).
Take `COC(=O)c1cc2c(C(F)(F)F)cc(-c3ccccc3)cc2n1O`: the Potency result in assay [1], in assay [2], in assay [4] and in assay [5] was “inactive” each time. Further, in assay [3], the Potency was 2670 nM (active).
Turning to `NC(=O)c1cnc(N[C@@H]2CCCC[C@H]2N)nc1Nc1cccc(-n2nccn2)c1`, the Potency entry in assay [1], in assay [2], in assay [3] and in assay [4] was “inactive” each time.
For `Cc1ccc(C)c(-c2cc(C(F)(F)F)nn2-c2ccc(S(N)(=O)=O)cc2)c1`, the Potency entry in assay [1], in assay [2], in assay [3], in assay [4] and in assay [5] was “inactive” each time.
On to `O=C(Nc1ccccc1Br)NC1CCN(c2ccc(C(F)(F)F)cn2)C1` (configuration not stated), for which the Potency result in assay [1], in assay [2], in assay [3], in assay [4] and in assay [5] was “inactive” in each case.
On to `Fc1ccc(N2CCCCC2)c(NC(=S)c2ccncc2)c1`, for which the Potency entry in assay [1], in assay [2], in assay [3], in assay [4] and in assay [5] was “inactive” each time.
For `CCNC1(C(N)=O)CCN(c2ncnc3c2nc(-c2ccccc2Cl)n3-c2ccc(Cl)cc2)CC1`, the Potency entry in assay [1], in assay [2], in assay [3], in assay [4] and in assay [5] was “inactive” throughout.
`C=C(NC(=O)C(=C)NC(=O)c1csc(C2=NC3c4csc(n4)C4NC(=O)c5csc(n5)C(C(C)(O)C(C)O)NC(=O)C5CSC(=N5)/C(=C/C)NC(=O)C(C(C)O)NC(=O)c5csc(n5)C3(CC2)NC(=O)C(C)NC(=O)C(=C)NC(=O)C(C)NC(=O)C(C(C)CC)NC2C=Cc3c(C(C)O)cc(nc3C2O)C(=O)OC4C)n1)C(N)=O` (configuration not stated): the Potency result in assay [1], in assay [2], in assay [3] and in assay [4] was “inactive” each time.
